Rows were chosen to be rich in hits. Some 3.8% of all compounds tested hit in one or more screens of this group.
ATXN viability: Viability Counterscreen for Primary qHTS for Inhibitors of ATXN expression | S2 cells (HEK-293 line with an ATXN2-luciferase reporter) viability, CellTiter-Fluor protease fluorescence, 24 h | Potency, µM (series often up to 56.7 µM), most hits filed as cytotoxic | hit rate 0.49% among 400,000 | AID 651635, 2014; note: nearly all actives have a fitted effect of over 40% in size
Nrf2 inh: Nrf2 qHTS screen for inhibitors. AID 504444, 2011. Potency, µM (highest dose often 46 µM), without a hit: at the highest dose activity change, negative = inhibition, usual class: inhibitors. A549 ARE-Fluc reporter, luciferase luminescence, 18-24 h. hit rate 2.1% among 360,000; note: % is set by controls: 0 for no effect and ±100 for the full control effect; nearly all actives have a fitted effect of over 60% in size
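Concentration-response testing used A549 ARE_Fluc cells at 5000 cells/well. Following an 18-24 h compound incubation, viability was read by fluorescence (Ex 405/Em 525) and luciferase output by luminescence.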
A549 viability: Nrf2 qHTS screen for inhibitors: counterscreen for cytotoxicity; A549 ARE-Fluc cells, CellTiter-Fluor viability, 18-24 h; Potency, µM (doses to about 46 µM), without a hit: at the highest dose activity change, negative = cytotoxicity, actives largely listed as inhibitors; hit rate 0.16% among 390,000; AID 504648, 2011; note: % is set by controls: 0 for no effect and ±100 for the full control effect
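Cytotoxicity counterscreen: CellTiter-Fluor fluorescence was measured in A549 ARE_Fluc cells after 18-24 h of compound exposure in a concentration series. The subsequent BugLite luminescent read reports ARE-luciferase activity.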
HepG2 tox-1: qHTS for Inhibitors of TGF-b: Cytotox Counterscreen | HepG2 CAGA-GFP viability, ATP luminescence, 18 h | Potency, µM (titrated, usually from 46.1 µM), without a hit: at the highest dose activity change, negative = cytotoxicity, most hits filed as cytotoxic | hit rate 0.76% among 410,000 | AID 588856, 2011
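HepG2 CAGA-GFP cells (1000/well, DMEM with 1% FBS) received compound, then TGF-beta at 500 pg/mL final, and were incubated 18 hours at 37 degrees C. Viability was read by CellTiter-Glo luminescence. Media-only wells were set as complete cell-killing and DMSO as no toxicity.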
TGFb inhibitor: qHTS for Inhibitors of TGF-b | HepG2 CAGA-GFP TGF-b/SMAD3 reporter, GFP fluorescence, 18 h; TGF-beta stimulated, 500 pg/mL final | Potency, µM (titrated, usually from 46.1 µM), without a hit: at the top dose activity, negative = inhibition, hits mostly inhibitors | hit rate 1.2% among 410,000 | AID 588855, 2011; note: % is set by controls: 0 for no effect and ±100 for the full control effect; nearly all actives have a fitted effect of over 65% in size
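Using HEPG2 CAGA-GFP reporter cells at 1000 cells/well, we pinned test compounds, stimulated with recombinant TGF-beta (500 pg/mL final) and measured total well GFP after 18 h.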
ATXN2 expr inh: Primary qHTS for Inhibitors of ATXN expression; HEK-293 ATXN2-luciferase reporter, luminescence, 24 h; Potency, µM (highest dose often 57 µM), for the others: at the top dose activity change, negative = inhibition, most hits filed as inhibitors; AID 1745845, 2022; hit rate 0.72% among 360,000; note: % is set by controls: 0 for no effect and ±100 for the full control effect; nearly all actives have a fitted effect of over 55% in size
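qHTS (up to 57 uM final) was run with 24 h compound exposure of reporter cells at 37 °C. Each well was multiplexed: SteadyGlo luminescence measured ATXN2-luciferase expression after a fluorogenic Gly-Phe-AFC viability readout (25 uM final).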
TGFb CAGA inh: qHTS for Inhibitors of TGF-b: Confirmation of Cherry Picks; Potency, µM (series often up to 46.1 µM), for inactives: at the top dose activity, negative = inhibition, usual class: inhibitors; HepG2 CAGA-GFP TGF-b reporter, GFP fluorescence, 18 h; cells stimulated with TGF-beta, 500 pg/mL; shares compounds with TGFb inhibitor; hit rate 63% among 1,600; note: % is set by controls: 0 for no effect and ±100 for the full control effect; nearly all actives have a fitted effect of over 65% in size
HepG2 tox-2: qHTS for Inhibitors of TGF-b: Cytotox Counterscreen for Cherry Picks; shares compounds with TGFb inhibitor; HepG2 CAGA-GFP viability, ATP luminescence, 18 h; cells stimulated with TGF-beta, 500 pg/mL; Potency, µM (highest dose often 46.1 µM), without a hit: at the top dose activity, negative = cytotoxicity, hits mostly inhibitors; hit rate 27% among 1,600; note: % is set by controls: 0 for no effect and ±100 for the full control effect; nearly all actives have a fitted effect of over 70% in size
CCL64 TGFb inh: qHTS for Inhibitors of TGF-b: CCL64 Cells Orthogonal Assay for Cherry Picks; shares compounds with TGFb inhibitor; CCL64 CAGA-GFP reporter, TGF-b stimulated, GFP fluorescence, 18 h; Potency, µM (series often up to 46.1 µM), for inactives: at the highest dose activity, negative = inhibition, most hits filed as inhibitors; hit rate 41% among 1,600; note: nearly all actives have a fitted effect of over 65% in size
TGFb COP inh: qHTS for Inhibitors of TGF-b: Hit Validation in HepG2 Cells using COP promoter; shares compounds with TGFb inhibitor; HepG2 COP-GFP TGF-b reporter, GFP fluorescence, 18 h; cells stimulated by added recombinant TGF-beta; Potency, µM (titrated, usually from 46.1 µM), inactives show top-dose activity, negative = inhibition, actives largely listed as inhibitors; hit rate 3% among 1,600; AID 720537, 2013; note: nearly all actives have a fitted effect of over 70% in size
An asterisk follows results filed as active; i = inactive; ? = inconclusive; / = no result given; [ ] = remark or other dose. Calls come from the whole dose curve; as a rule, active = well fitted curve in the direction sought with a large enough effect; inconclusive = small, poorly fitted or top-dose-only effect, or another doubt; inactive = no such curve, though single readings can be large; an effect the other way counts as inactive or inconclusive. Potency is the fitted concentration of half-maximal effect.

SMILES	ATXN viability	Nrf2 inh	A549 viability	HepG2 tox-1	TGFb inhibitor	ATXN2 expr inh	TGFb CAGA inh	HepG2 tox-2	CCL64 TGFb inh	TGFb COP inh
COc1ccc(N2Cc3ccccc3C2=O)cc1	?	?	1%	-69%	-8%	-3%	/	/	/	/
O=C(OCCN1CCOCC1)c1ccc(OCCN2CCOCC2)cc1	i	/	11%	0%	9%	5%	/	/	/	/
O=C(CN1CCN(CC(=O)Nc2ccccc2F)CC1)Nc1ccc(Cl)c(C(F)(F)F)c1	?	/	-12%	-66%	-10%	?	/	/	/	/
O=C(Nc1ccc(Cl)cc1)c1cc2c(cc1O)[nH]c1ccccc12	?	?	-28%	-45%	6.3µM*	?	7.3µM*	5.2µM*	3.3µM*	70%
CSc1ccc(/C=N/N(C)S(=O)(=O)c2ccc(C)cc2)cc1	i	?	-3%	-2%	0%	-26%	/	/	/	/
COc1cc(OC)cc(C(=O)N[C@H](C(=O)OCc2cc(=O)oc3cc(C)ccc23)C(C)C)c1	?	-20%	-5%	-1%	?	-6%	?	-5%	-12%	12%
Cc1ccc2c(C)ccc(O)c2n1	i	-4%	-1%	-6%	7.1µM*	-27%	-3%	0%	-23%	-21%
O=C(Oc1c(Cl)cc(Cl)c2cccnc12)c1cccs1	?	?	?	-3%	3.5µM*	?	21µM*	?	?	5%
CC1(C(=O)NCC2CCCCC2)CCN1C(=O)Cc1ccc(-c2ccccc2)cc1 (stereo not given)	i	/	/	-53%	?	-4%	-8%	-29%	?	15%
COc1ccc(C2CC(c3ccccc3OC(C)=O)=NN2C(=O)/C=C/c2ccccc2)cc1OC (stereo not given)	i	2%	1%	-21%	10µM*	-7%	18µM*	-25%	?	2%
CCOc1ccc(N(CC)S(=O)(=O)N2CCCC(C(=O)NCCc3ccc(OC)cc3)C2)cc1 (stereo not given)	/	?	0%	-2%	-10%	/	/	/	/	/
COc1ccc(-c2nc3n(n2)C(c2ccc(OC)cc2)C(C(=O)Nc2cccnc2)=C(C)N3)cc1 (stereo not given)	i	-6%	-11%	2%	0%	-7%	/	/	/	/
CCC(C)NS(=O)(=O)c1ccc(S(=O)(=O)N2CC=C(c3ccc(F)cc3)CC2)cc1 (stereo not given)	i	?	-4%	-32%	8.9µM*	-29%	?	-16%	?	15%
CCN(C(=O)COC(=O)CCc1ccc(OC)cc1)c1c(N)n(Cc2ccccc2)c(=O)[nH]c1=O	i	-4%	-6%	0%	25%	0%	/	/	/	/
